Measured values: the supplement of paper PMC10849652
About 7,900 targets were measured; listed, in parts, are those with a hit and a random draw of the rest. About 0.6% of all pairs of compound and target were hits. Unmarked numbers belong to inactive results.

Compound: C[C@H](C1=CC=C(C=C1)C(=O)NC2=C3C=CNC3=NC=C2)N
Assay: log2 fold change, soluble protein after heating vs DMSO (PISA); higher = thermal stabilisation; K562 cells, 10 uM, 30 min; active = over 0.2 and 3.5 SD of the protein, either way, in both replicates (recomputed)
How it was run: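 K562 cells at 2×10^6 cells/mL were exposed to 10 μM compound for 30 min, then aliquots were heated for 3 min across 48°C-58°C, pooled, and extracted in PBS containing 0.5% NP-40 at 4°C. The supernatant after 21,000xg for 90 min was taken as soluble protein and measured by TMTpro 16plex LC-MS/MS with channel sums equalised. Thermal stability is reported relative to control samples, with values from duplicates. Fold changes are given on a log2 scale.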

Chain of UniProt Q96CS3 (Q96CS3 whole entry, looked up): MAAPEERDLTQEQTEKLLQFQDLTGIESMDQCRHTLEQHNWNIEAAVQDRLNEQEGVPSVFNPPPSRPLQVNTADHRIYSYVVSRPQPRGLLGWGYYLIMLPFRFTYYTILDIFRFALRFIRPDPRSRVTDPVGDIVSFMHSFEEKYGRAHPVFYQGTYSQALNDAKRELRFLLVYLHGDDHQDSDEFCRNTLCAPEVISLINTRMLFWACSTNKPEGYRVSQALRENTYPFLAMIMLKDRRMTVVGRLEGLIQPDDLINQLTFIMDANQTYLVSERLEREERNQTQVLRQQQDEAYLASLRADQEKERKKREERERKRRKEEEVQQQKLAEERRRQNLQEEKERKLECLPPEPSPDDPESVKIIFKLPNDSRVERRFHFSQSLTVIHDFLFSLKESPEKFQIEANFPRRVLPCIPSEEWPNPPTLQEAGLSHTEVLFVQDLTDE
Chain of UniProt Q8NF50 (Q8NF50 whole entry, looked up): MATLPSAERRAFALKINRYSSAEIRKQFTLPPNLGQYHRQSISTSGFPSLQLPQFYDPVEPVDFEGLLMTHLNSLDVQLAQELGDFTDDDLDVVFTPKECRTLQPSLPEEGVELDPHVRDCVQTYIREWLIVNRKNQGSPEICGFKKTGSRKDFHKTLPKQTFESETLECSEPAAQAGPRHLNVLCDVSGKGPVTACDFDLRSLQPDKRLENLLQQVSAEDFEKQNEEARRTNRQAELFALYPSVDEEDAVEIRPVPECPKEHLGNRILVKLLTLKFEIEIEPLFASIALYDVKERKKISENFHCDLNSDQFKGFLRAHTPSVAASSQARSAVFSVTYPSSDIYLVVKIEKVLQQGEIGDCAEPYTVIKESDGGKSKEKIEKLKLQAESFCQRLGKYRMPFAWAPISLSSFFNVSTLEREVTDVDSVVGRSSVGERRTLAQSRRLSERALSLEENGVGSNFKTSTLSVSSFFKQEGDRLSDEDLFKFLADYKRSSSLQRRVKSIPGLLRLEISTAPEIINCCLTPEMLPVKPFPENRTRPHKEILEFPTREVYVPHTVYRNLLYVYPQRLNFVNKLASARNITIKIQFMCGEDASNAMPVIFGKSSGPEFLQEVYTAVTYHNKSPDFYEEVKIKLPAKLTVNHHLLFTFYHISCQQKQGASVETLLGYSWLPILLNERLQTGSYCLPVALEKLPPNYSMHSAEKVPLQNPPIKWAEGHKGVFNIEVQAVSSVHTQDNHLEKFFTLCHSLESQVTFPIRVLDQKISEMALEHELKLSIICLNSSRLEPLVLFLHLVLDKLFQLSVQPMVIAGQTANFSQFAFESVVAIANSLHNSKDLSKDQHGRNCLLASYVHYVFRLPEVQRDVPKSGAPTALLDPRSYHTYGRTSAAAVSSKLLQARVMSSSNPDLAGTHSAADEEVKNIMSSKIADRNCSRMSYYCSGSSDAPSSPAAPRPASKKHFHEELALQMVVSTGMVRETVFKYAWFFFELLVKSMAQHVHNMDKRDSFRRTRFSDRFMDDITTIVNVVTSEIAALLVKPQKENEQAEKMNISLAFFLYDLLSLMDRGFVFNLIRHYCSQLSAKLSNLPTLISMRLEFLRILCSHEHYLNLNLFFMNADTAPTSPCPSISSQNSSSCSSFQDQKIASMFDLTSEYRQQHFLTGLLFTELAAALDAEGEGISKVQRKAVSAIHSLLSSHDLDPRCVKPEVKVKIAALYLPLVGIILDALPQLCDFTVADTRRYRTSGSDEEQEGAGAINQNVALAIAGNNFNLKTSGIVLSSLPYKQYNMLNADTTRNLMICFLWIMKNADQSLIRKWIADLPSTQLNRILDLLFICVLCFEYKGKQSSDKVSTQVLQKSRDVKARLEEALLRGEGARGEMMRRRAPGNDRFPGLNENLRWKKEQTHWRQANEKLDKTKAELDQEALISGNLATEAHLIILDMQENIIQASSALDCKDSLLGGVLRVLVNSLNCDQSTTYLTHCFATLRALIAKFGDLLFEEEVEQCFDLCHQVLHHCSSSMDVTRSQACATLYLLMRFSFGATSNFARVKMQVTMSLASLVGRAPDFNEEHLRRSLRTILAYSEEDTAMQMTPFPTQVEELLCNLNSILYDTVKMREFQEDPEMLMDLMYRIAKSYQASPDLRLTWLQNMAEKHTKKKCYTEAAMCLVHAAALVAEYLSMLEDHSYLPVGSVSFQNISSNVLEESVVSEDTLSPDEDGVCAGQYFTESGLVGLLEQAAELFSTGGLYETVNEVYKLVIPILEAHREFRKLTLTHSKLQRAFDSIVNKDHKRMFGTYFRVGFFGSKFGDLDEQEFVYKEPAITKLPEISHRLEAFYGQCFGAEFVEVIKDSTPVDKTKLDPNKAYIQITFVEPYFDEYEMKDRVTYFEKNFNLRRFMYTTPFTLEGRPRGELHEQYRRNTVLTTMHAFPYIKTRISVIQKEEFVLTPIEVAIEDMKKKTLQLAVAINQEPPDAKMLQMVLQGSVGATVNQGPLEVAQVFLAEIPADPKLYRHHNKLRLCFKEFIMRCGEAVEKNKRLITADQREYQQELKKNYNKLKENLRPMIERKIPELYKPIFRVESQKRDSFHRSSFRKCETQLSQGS
Chain of UniProt Q9BQI3 (Q9BQI3 whole entry, looked up): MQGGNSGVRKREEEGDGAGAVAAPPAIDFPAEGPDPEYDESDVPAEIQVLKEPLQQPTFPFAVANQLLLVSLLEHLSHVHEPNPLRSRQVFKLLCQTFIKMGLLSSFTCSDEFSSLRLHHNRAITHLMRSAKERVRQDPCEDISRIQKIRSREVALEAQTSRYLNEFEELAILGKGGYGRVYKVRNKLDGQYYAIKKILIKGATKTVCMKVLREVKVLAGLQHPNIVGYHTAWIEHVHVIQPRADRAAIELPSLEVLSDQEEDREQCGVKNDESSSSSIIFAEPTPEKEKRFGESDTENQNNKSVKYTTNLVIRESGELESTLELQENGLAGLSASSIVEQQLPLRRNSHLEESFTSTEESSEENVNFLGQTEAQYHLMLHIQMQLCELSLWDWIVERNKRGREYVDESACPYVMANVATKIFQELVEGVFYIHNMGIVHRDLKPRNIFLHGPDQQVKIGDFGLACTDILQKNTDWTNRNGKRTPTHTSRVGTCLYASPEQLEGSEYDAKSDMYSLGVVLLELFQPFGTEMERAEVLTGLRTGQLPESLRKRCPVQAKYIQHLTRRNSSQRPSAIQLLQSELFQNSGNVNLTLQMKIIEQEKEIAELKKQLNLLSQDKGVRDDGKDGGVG
Chain of UniProt Q9H410 (Q9H410 whole entry, looked up): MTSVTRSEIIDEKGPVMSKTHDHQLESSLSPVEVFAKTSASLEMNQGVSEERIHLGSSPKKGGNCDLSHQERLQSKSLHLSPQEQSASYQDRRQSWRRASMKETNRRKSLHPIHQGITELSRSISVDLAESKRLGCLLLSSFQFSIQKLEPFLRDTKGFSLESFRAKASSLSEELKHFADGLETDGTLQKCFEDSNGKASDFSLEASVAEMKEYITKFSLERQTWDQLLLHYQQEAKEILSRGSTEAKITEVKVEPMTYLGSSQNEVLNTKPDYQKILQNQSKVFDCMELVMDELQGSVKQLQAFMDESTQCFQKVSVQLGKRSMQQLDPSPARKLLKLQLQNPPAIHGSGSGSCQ
Chain of UniProt Q6UX07 (Q6UX07 whole entry, looked up): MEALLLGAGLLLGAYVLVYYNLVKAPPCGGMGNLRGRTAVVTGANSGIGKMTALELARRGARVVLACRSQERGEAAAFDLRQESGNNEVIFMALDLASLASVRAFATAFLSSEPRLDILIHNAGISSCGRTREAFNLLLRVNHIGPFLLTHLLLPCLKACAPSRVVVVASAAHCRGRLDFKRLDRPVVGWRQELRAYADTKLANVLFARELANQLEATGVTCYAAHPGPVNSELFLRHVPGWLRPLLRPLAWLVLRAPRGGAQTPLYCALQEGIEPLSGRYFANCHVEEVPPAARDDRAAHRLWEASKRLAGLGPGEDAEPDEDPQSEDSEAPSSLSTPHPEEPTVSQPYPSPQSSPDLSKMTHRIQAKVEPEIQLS
Chain of UniProt Q9BPY3 (Q9BPY3 whole entry, looked up): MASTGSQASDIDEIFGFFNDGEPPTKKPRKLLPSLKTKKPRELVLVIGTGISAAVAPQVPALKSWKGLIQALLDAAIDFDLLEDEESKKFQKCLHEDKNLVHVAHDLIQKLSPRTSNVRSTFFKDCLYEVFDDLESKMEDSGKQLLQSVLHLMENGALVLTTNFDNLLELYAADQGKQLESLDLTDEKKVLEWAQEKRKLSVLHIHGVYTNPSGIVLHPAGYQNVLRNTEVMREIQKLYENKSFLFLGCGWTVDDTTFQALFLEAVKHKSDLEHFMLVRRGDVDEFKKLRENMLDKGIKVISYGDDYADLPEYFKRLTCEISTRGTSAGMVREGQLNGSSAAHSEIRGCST
Chain of UniProt P32519 (P32519 whole entry, looked up): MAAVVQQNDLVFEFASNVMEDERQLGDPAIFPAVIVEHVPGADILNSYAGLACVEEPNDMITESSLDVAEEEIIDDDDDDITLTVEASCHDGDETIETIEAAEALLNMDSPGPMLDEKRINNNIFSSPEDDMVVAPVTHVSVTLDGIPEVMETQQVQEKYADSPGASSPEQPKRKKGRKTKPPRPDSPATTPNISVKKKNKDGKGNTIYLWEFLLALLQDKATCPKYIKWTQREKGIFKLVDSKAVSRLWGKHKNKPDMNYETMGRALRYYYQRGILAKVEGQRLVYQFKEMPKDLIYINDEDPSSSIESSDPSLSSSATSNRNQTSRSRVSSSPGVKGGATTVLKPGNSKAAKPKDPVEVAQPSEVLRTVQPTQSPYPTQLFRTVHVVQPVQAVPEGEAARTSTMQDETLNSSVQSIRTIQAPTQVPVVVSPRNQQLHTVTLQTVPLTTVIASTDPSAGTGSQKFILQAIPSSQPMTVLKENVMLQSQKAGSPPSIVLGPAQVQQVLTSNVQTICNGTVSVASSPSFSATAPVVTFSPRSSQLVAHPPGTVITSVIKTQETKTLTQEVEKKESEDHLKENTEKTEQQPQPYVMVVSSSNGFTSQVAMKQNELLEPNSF
Chain of UniProt Q8N8J7 (Q8N8J7 whole entry, looked up): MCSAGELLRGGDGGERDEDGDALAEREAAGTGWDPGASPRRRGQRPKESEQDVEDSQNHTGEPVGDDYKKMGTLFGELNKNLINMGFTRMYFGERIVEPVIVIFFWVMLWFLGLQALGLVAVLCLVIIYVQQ

Row | Target | log2 fold change
1 | DYNC1I2 isoform 2 (UniProt Q13409) | -0.647 (active)
2 | EZH2 isoform 2 (UniProt Q15910) | 0.072
3 | EHBP1L1 (UniProt Q8N3D4) | 0.012
4 | DDX5 (UniProt P17844) | 0.125
5 | FAM177A1 isoform 2 (UniProt Q8N128) | -0.063
6 | EXOC4 (UniProt Q96A65) | 0.098
7 | E2F4 (UniProt Q16254) | -0.095
8 | DNAH10 (UniProt Q8IVF4) | -0.055
9 | DSN1 (UniProt Q9H410) | -0.05
10 | DNM2 isoform 4 (UniProt P50570) | -0.087
11 | CWF19L2 (UniProt Q2TBE0) | 0.027
12 | DDOST (UniProt P39656) | -0.055
13 | CTSS (UniProt P25774) | 0.059
14 | DUS3L (UniProt Q96G46) | -0.075
15 | EFL1 (UniProt Q7Z2Z2) | 0.016
16 | EEF1A1 (UniProt P68104) | -0.474
17 | DPP8 (UniProt Q6V1X1) | -0.048
18 | DDX27 (UniProt Q96GQ7) | 0.37
19 | DBT (UniProt P11182) | 0.054
20 | FAM241A (UniProt Q8N8J7) | -0.007

Row | Target | log2 fold change
21 | CYB561A3 isoform 2 (UniProt Q8NBI2) | -0.073
22 | FAM193B (UniProt Q96PV7) | 0.348
23 | FAM117A (UniProt Q9C073) | -0.132
24 | EHD2 (UniProt Q9NZN4) | -0.008
25 | DAXX (UniProt Q9UER7) | 0.106
26 | DHRS13 (UniProt Q6UX07) | 0.058
27 | CTNNB1 (UniProt P35222) | -0.102
28 | DOCK8 (UniProt Q8NF50) | 0.67 (active)
29 | EIF4G3 isoform 3 (UniProt O43432) | 0.074
30 | DCP2 (UniProt Q8IU60) | 0.009
31 | EIF2AK1 (UniProt Q9BQI3) | 0.045
32 | FAF2 (UniProt Q96CS3) | 0.049
33 | ELF1 (UniProt P32519) | -0.007
34 | DNAJC24 (UniProt Q6P3W2) | -0.004
35 | EXOSC10 (UniProt Q01780) | -0.015
36 | DNAH5 (UniProt Q8TE73) | -0.076
37 | FAM118B (UniProt Q9BPY3) | 0.107
38 | ELAC1 (UniProt Q9H777) | -0.137
39 | EIF4E2 (UniProt O60573) | 0.085
